ChEMBL document CHEMBL3433997, “St. Jude Leishmania screening dataset” (2016)

The compounds below were run against Solute carrier family 2, facilitated glucose transporter member 1 (Homo sapiens) (UniProt P11166) (assay: ST_JUDE_LEISH: Cytotoxicity at 2uM final concentration against transgenic Leishmania Mexicana promastigotes LmGLUT1 that are glucose transport deficient and complemented with the human glucose transporter GLUT1. Activity is measured by DNA content using SYBR green in vitro).
Assay type: functional

Sequence of Solute carrier family 2, facilitated glucose transporter member 1 (Homo sapiens) (P11166 whole entry): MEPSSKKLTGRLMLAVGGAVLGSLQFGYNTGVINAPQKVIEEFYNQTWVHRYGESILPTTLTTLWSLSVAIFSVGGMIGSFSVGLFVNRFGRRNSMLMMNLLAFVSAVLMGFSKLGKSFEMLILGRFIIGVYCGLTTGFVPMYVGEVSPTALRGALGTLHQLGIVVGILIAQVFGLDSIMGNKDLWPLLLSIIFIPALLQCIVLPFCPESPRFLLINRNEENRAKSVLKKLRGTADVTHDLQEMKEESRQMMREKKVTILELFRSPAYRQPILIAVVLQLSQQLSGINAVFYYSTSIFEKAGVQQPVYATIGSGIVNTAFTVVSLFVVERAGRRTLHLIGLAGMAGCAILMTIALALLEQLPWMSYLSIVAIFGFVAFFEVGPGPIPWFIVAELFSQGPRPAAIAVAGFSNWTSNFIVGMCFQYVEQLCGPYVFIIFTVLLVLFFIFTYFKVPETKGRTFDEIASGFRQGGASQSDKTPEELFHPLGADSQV

| Structure (SMILES) | inhibition |
| --- | --- |
| CC(C)CCOc1ccc(NC(=O)c2cccs2)cc1 | 4.93% |
| CCN(CC)CCCN(CCCN(CC)CC)c1cc(C)nc(Nc2ccc3cc(Br)ccc3c2)n1 | 1.34% |
| COCCn1c(-c2cccc(Cl)c2)nn(-c2ccc([N+](=O)[O-])cc2C#N)c1=S | 3.84% |
| COc1cccc(CN2CCCC(CCC(=O)Nc3ccc(C(F)(F)F)cc3)C2)c1O (stereo not given) | 1.04% |
| COc1ccc2nccc([C@@H](O)CN3CCC(NCc4nc5cc(F)ccc5o4)CC3)c2c1 | 8.07% |
| CC(Cc1ccc(OCCCCOc2ccccc2)cc1)NCCc1ccc(Oc2ccccc2)cc1 (stereo not given) | 87.5% |
| COc1ccccc1Nc1nc(C)cc(NCc2ccc(-c3c(C)noc3C)cc2)n1 | 19.5% |
| CCOC(=O)[C@H](Cc1cccc2ccccc12)NC(=O)[C@H](CCC(=O)OC(C)(C)C)NC(=O)c1ccc(N(C)Cc2cnc3nc(N)nc(N)c3n2)cc1 | 3.47% |
| c1cc(OCCN2CCCC2)ccc1CNC1CCN(CC2CCCCC2)CC1 | -3.76% |
| CCOC(=O)NC1=NC(C)(C)N(OCc2ccc(Cl)c(Cl)c2)C(NC(=O)OCC)=N1 | 3.54% |
| O=C(/C=C/c1ccc(Cl)c(Cl)c1)N1CCC(CN2CCC(c3c[nH]c4ncccc34)CC2)CC1 | 4.3% |
| COc1ccc2ncc(Cl)c(CCN3C[C@H](CNCc4ccc5c(n4)NC(=O)CS5)[C@H](O)C3)c2n1 | 5.41% |
| c1ccc(Oc2ccc(Nc3ccnc4cc(-c5ccc(CN6CCNCC6)o5)ccc34)cc2)nc1 | 11.2% |
| COc1cc(C(=O)N2CCOC(CCN3CCC(c4ccc(Cl)cc4)CC3)(c3ccc(Cl)c(Cl)c3)C2)cc(OC)c1OC (stereo not given) | 12.4% |
| CC(C)n1cc(CN2CCCC(C(=O)Nc3cccc(-c4cc5ccccc5[nH]4)c3)C2)cn1 (stereo not given) | 2.2% |
| CC(C)N1CCC(N(Cc2ccc(-c3ccc(C(F)(F)F)cc3)cc2)C(=O)CCCn2c(CCc3cccc(F)c3F)nc(=O)c3ccccc32)CC1 | 5.92% |
| CCCCCC(C)(C)NC[C@@H](O)[C@H](Cc1ccccc1)NC(=O)c1cc(NCC)cc(N2CCCC2=O)c1 | -0.4% |
| O=C(O)c1ccc(-c2cnc3ccc(NC4CCC(O)CC4)nn23)cc1 (stereo not given) | 0.42% |
| Fc1ccc2[nH]c(-c3ccc(-c4ccc(CN5CCN(CCN6CCOCC6)CC5)cc4)s3)nc2c1 | 6.46% |
| COc1cc2c(cc1NS(=O)(=O)c1ccc(OCc3ccc(Br)cc3)cc1)CCN(C1CCC1)CC2 | 0.64% |

| Structure (SMILES) | inhibition |
| --- | --- |
| CN1N=C2c3ccccc3CCC2C1c1ccc(C#N)cc1 (stereo not given) | 12.4% |
| CCCC(C)Nc1nc(C)cc(NCCC(=O)Nc2ccccc2)n1 (stereo not given) | 6.84% |
| O=C(NCc1ccccc1)NC(CCCN1CCC(Oc2cccc(Cl)c2)CC1)c1ccc(Cl)c(Cl)c1 (stereo not given) | 2.71% |
| CN1CCN(CCCNc2ncc3c(-c4ccc(NC(=O)Nc5cc(C(F)(F)F)ccc5F)c(F)c4)nn(C)c3n2)CC1 | -0.98% |
| CN1CCN(Cc2ccc(-c3ccc4c(Nc5ccc(Oc6ccccn6)cc5)ccnc4c3)o2)CC1 | -0.46% |
| CCOc1cc(C(=O)Nc2ccc(-c3nc4ccccc4[nH]3)cc2)cc(OCC)c1OCC | 7.99% |
| N#Cc1ccc2c(c1)CCN(CCC1CCC(NC(=O)c3cc4cccc([N+](=O)[O-])c4[nH]3)CC1)C2 (stereo not given) | 10.1% |
| Cn1ccc2c3c(N)nc(N)nc3ccc21 | 0.43% |
| CCCNCc1ccc(-c2ccc(CN(CCOC)C(=O)COc3ccccc3Cl)cc2)nc1 | -0.3% |
| CCc1c(CCNCCCCCCNCCc2ccccc2)ccc(OC)c1OC | 4.61% |
| O=C(Nc1cccc(CN2CCCN(CCc3ccccc3)CC2)c1)c1ccc(Cl)c(Cl)c1 | 8.79% |
| COc1cc(N(C)Cc2cnc3nc(N)nc(N)c3n2)cc(OC)c1OC | 4.09% |
| CCCCCCCN(Cc1ccc(OC(C)(C)C(=O)OCC)cc1)C(=O)Nc1ccccc1OC(F)(F)F | 0% |
| Cn1nc(-c2ccc(CN[C@@H]3CCc4ccc(O)cc43)cc2)c2cnc(NCCCN3CCCC3)nc21 | 1.97% |
| CN1CCC(Oc2ccc(Nc3nccc(NCC(O)c4ccccc4)n3)cc2Cl)CC1 (stereo not given) | -2.84% |
| CCCc1ccc(N2C(N)=NC(N)=NC2(C)C)cc1 | 1.9% |
| Oc1ccc(Br)cc1C(O)CNCc1ccccc1OCc1ccccc1 (stereo not given) | 2.85% |
| O=C(N[C@@H](Cc1ccccc1)C(=O)NCCN1CCCCC1)c1ccc(O)c(-c2ccc(Cl)c(Cl)c2)c1 | 1.95% |
| CCOc1ccc(Nc2ccc3nonc3c2S(=O)(=O)Nc2ccc(OCC)cc2)cc1 | -0.07% |
| O=C(Cc1ccc[n+]([O-])c1)Nc1cccc(-c2cccc(-c3nc4cc(F)ccc4[nH]3)c2)c1 | 1.61% |

These compounds were tested against Hexose transporter 1 (Plasmodium falciparum) (UniProt O97467) (assay: ST_JUDE_LEISH: Cytotoxicity at 2uM final concentration against transgenic Leishmania Mexicana promastigotes LmPfHT that are glucose transport deficient and complemented with the Plasmodium falciparum hexose transporter. Activity is measured by DNA content using SYBR green in vitro).
Assay type: functional

| Structure (SMILES) | inhibition |
| --- | --- |
| CC(C)CCOc1ccc(NC(=O)c2cccs2)cc1 | 5.81% |
| CCN(CC)CCCN(CCCN(CC)CC)c1cc(C)nc(Nc2ccc3cc(Br)ccc3c2)n1 | 4.9% |
| COCCn1c(-c2cccc(Cl)c2)nn(-c2ccc([N+](=O)[O-])cc2C#N)c1=S | -0.81% |
| COc1cccc(CN2CCCC(CCC(=O)Nc3ccc(C(F)(F)F)cc3)C2)c1O (stereo not given) | 2.12% |
| COc1ccc2nccc([C@@H](O)CN3CCC(NCc4nc5cc(F)ccc5o4)CC3)c2c1 | 6.24% |
| CC(Cc1ccc(OCCCCOc2ccccc2)cc1)NCCc1ccc(Oc2ccccc2)cc1 (stereo not given) | 84.7% |
| COc1ccccc1Nc1nc(C)cc(NCc2ccc(-c3c(C)noc3C)cc2)n1 | 9.8% |
| CCOC(=O)[C@H](Cc1cccc2ccccc12)NC(=O)[C@H](CCC(=O)OC(C)(C)C)NC(=O)c1ccc(N(C)Cc2cnc3nc(N)nc(N)c3n2)cc1 | 4.12% |
| c1cc(OCCN2CCCC2)ccc1CNC1CCN(CC2CCCCC2)CC1 | -0.11% |
| CCOC(=O)NC1=NC(C)(C)N(OCc2ccc(Cl)c(Cl)c2)C(NC(=O)OCC)=N1 | 2.08% |
| O=C(/C=C/c1ccc(Cl)c(Cl)c1)N1CCC(CN2CCC(c3c[nH]c4ncccc34)CC2)CC1 | 3.52% |
| COc1ccc2ncc(Cl)c(CCN3C[C@H](CNCc4ccc5c(n4)NC(=O)CS5)[C@H](O)C3)c2n1 | 2.07% |
| c1ccc(Oc2ccc(Nc3ccnc4cc(-c5ccc(CN6CCNCC6)o5)ccc34)cc2)nc1 | 8.71% |
| COc1cc(C(=O)N2CCOC(CCN3CCC(c4ccc(Cl)cc4)CC3)(c3ccc(Cl)c(Cl)c3)C2)cc(OC)c1OC (stereo not given) | 11.2% |
| CC(C)n1cc(CN2CCCC(C(=O)Nc3cccc(-c4cc5ccccc5[nH]4)c3)C2)cn1 (stereo not given) | -0.11% |
| CC(C)N1CCC(N(Cc2ccc(-c3ccc(C(F)(F)F)cc3)cc2)C(=O)CCCn2c(CCc3cccc(F)c3F)nc(=O)c3ccccc32)CC1 | 3.92% |
| CCCCCC(C)(C)NC[C@@H](O)[C@H](Cc1ccccc1)NC(=O)c1cc(NCC)cc(N2CCCC2=O)c1 | 0.68% |
| O=C(O)c1ccc(-c2cnc3ccc(NC4CCC(O)CC4)nn23)cc1 (stereo not given) | 0.39% |
| Fc1ccc2[nH]c(-c3ccc(-c4ccc(CN5CCN(CCN6CCOCC6)CC5)cc4)s3)nc2c1 | 2.96% |
| COc1cc2c(cc1NS(=O)(=O)c1ccc(OCc3ccc(Br)cc3)cc1)CCN(C1CCC1)CC2 | -0.8% |

| Structure (SMILES) | inhibition |
| --- | --- |
| CN1N=C2c3ccccc3CCC2C1c1ccc(C#N)cc1 (stereo not given) | 9.98% |
| CCCC(C)Nc1nc(C)cc(NCCC(=O)Nc2ccccc2)n1 (stereo not given) | 8.38% |
| O=C(NCc1ccccc1)NC(CCCN1CCC(Oc2cccc(Cl)c2)CC1)c1ccc(Cl)c(Cl)c1 (stereo not given) | -0.32% |
| CN1CCN(CCCNc2ncc3c(-c4ccc(NC(=O)Nc5cc(C(F)(F)F)ccc5F)c(F)c4)nn(C)c3n2)CC1 | -3.33% |
| CN1CCN(Cc2ccc(-c3ccc4c(Nc5ccc(Oc6ccccn6)cc5)ccnc4c3)o2)CC1 | 0.11% |
| CCOc1cc(C(=O)Nc2ccc(-c3nc4ccccc4[nH]3)cc2)cc(OCC)c1OCC | 5.32% |
| N#Cc1ccc2c(c1)CCN(CCC1CCC(NC(=O)c3cc4cccc([N+](=O)[O-])c4[nH]3)CC1)C2 (stereo not given) | 10.8% |
| Cn1ccc2c3c(N)nc(N)nc3ccc21 | 1.8% |
| CCCNCc1ccc(-c2ccc(CN(CCOC)C(=O)COc3ccccc3Cl)cc2)nc1 | 1.54% |
| CCc1c(CCNCCCCCCNCCc2ccccc2)ccc(OC)c1OC | 5.04% |
| O=C(Nc1cccc(CN2CCCN(CCc3ccccc3)CC2)c1)c1ccc(Cl)c(Cl)c1 | 8.5% |
| COc1cc(N(C)Cc2cnc3nc(N)nc(N)c3n2)cc(OC)c1OC | 3.84% |
| CCCCCCCN(Cc1ccc(OC(C)(C)C(=O)OCC)cc1)C(=O)Nc1ccccc1OC(F)(F)F | -1.12% |
| Cn1nc(-c2ccc(CN[C@@H]3CCc4ccc(O)cc43)cc2)c2cnc(NCCCN3CCCC3)nc21 | 0.42% |
| CN1CCC(Oc2ccc(Nc3nccc(NCC(O)c4ccccc4)n3)cc2Cl)CC1 (stereo not given) | -3.54% |
| CCCc1ccc(N2C(N)=NC(N)=NC2(C)C)cc1 | 1.17% |
| Oc1ccc(Br)cc1C(O)CNCc1ccccc1OCc1ccccc1 (stereo not given) | 3.54% |
| O=C(N[C@@H](Cc1ccccc1)C(=O)NCCN1CCCCC1)c1ccc(O)c(-c2ccc(Cl)c(Cl)c2)c1 | 3.59% |
| CCOc1ccc(Nc2ccc3nonc3c2S(=O)(=O)Nc2ccc(OCC)cc2)cc1 | -0.32% |
| O=C(Cc1ccc[n+]([O-])c1)Nc1cccc(-c2cccc(-c3nc4cc(F)ccc4[nH]3)c2)c1 | 1.76% |
